Sampled rows, rich in hits. Any-hit rate of the full collection: about 3.3%.
FAK blocker – FAK (human) kinase inhibition. biochemical FAK kinase activity assay. inhibition, %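 (tested at 7 µM)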. hit rate 0.84% among 97,000; in the data active = inhibition above about 19%;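 note: 0% = DMSO and 100% = reference compound high control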
ERa coact inh – ER-alpha (human) coactivator binding inhibition; P03372; TR-FRET ER-alpha LBD / SRC-1 peptide, estradiol-bound; inhibition, % at 25.6 µM; hit rate 1.7% among 86,000; AID 629; in the data active = inhibition above about 50%;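 note: 0% = receptor plus peptide control and 100% = peptide only without receptor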
Target sequence (P03372 whole entry, looked up, the tested form may be a part): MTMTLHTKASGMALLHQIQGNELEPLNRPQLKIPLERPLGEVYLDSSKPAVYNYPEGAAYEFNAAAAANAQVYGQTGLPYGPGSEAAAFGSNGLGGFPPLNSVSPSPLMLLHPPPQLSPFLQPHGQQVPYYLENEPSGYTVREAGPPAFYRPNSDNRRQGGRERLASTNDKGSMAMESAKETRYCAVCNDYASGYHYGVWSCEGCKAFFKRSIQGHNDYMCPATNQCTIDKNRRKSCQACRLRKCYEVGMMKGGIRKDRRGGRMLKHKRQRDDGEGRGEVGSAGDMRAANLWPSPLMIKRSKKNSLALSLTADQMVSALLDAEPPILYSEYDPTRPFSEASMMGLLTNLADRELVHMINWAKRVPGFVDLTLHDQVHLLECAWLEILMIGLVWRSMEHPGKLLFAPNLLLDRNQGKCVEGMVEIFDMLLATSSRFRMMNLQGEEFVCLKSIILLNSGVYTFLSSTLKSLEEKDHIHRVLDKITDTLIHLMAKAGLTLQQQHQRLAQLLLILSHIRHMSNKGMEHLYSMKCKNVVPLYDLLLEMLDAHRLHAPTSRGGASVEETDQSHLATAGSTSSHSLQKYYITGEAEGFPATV
Smad3 inh – inhibitors of human Smad3 transcription factor binding; P84022; TR-FRET Smad3/Dy647-FoxH1 peptide binding, europium anti-His; inhibition, % at 25 µM; hit rate 0.29% among 88,000; AID 630;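 active = compounds that reduce the energy-transfer binding signal between the protein and its labelled peptide by more than half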;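 note: 0% = Smad3 plus labelled peptide maximal FRET and 100% = peptide-only background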
ERb coact inh – ER-beta (human) coactivator binding inhibition | Q92731 | TR-FRET ER-beta LBD / SRC1-Cy5 peptide binding; receptor agonist-loaded with 1 µM estradiol | inhibition, % at 25.6 µM | hit rate 1.3% among 86,000;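 active = compounds whose percent inhibition of the receptor-coactivator binding signal exceeds about 50% in the single-dose screen, limit read from the data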;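 note: 0% = receptor plus peptide wells without compound and 100% = peptide-only wells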
ERa SRC1 pot – ER-alpha (human) coactivator binding potentiation; coactivator binding (% of control), % at 25.6 µM; TR-FRET ERalpha-LBD/SRC-Cy5 coactivator binding, 2 h; 100 = basal binding, no effect; hit rate 1.3% among 86,000; in the data active = activity above about 200%;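 note: binding measured in presence of low estradiol as agonist stimulus; 0% = peptide alone without receptor and 100% = receptor with peptide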
Starred values were filed as active, the others as inactive; x = no result shown; [ ] = another dose, or the depositor's remark.

SMILES	FAK blocker	ERa coact inh	Smad3 inh	ERb coact inh	ERa SRC1 pot
N=C(N)SCc1nc(-c2ccc(Cl)cc2)no1	x	x	15	x	x
COc1ccc2[nH]c3nc(SCc4nnc(-c5ccc(C)cc5)o4)nnc3c2c1	17	81*	6	64*[fluorescence artefact?]	197
O=C(Nc1nnc(C2CCCO2)s1)c1ccc(Br)cc1 (stereo not given)	2	21	4	54*	44
CN1CCC[C@H]1c1cccnc1.O=C(O)c1ccccc1O.O=C([OH2+])c1ccccc1O.O=C([OH2+])c1ccccc1O.O=C([OH2+])c1ccccc1O.[Mn]	x	x	19	x	x
Cc1cc(NC(=O)CN2CCN(Cc3ccccc3)CC2)nc2c1c(=O)oc1ccccc12	x	13	4	24	104
CC1(C)Cc2c(C#N)c(SCC(=O)c3ccccc3)nc(N3CCOCC3)c2CO1	4	7	11	0	246*[fluorescence artefact?]
Cc1ccc2nc(NC(=O)c3ccco3)sc2c1	3	-5	16	-7	106
COc1ccc(-c2nc(SCC(=O)Nc3cc(C)on3)n[nH]2)cc1	3	x	x	x	x
O=C(O)C[n+]1ccccc1	x	x	8	x	x
CSc1ncnc2c1ncn2[C@H]1O[C@@H](CO)[C@H](O)O[C@@H]1O	x	x	-4	x	x
O=C(COC(=O)c1ccccc1Oc1ccccc1)NCc1ccco1	x	64*	0	47	185
c1ccc(OCc2nn3c(-c4n[nH]c5c4CCC5)nnc3s2)cc1	x	67*[fluorescence artefact?]	-2	61*[fluorescence artefact?]	47
COc1ccc(C(=O)Nc2ccccc2-c2nnn(CC(=O)NCc3ccco3)n2)cc1	15	11	-6	1	210*
O=C(O)CN(CC(=O)O)c1ccccc1	x	x	1	x	x
CSc1nc2ccc3nc(NC(=O)C4COc5ccccc5O4)sc3c2s1 (stereo not given)	4	18	13	12	209*[fluorescence artefact?]
CC1(C)Cc2c(C#N)c(SCc3ccccc3)nc(N3CCOCC3)c2CO1	2	-25	8	-25	111
C[C@H](OP(=O)(O)O)[C@H](N)C(=O)O	x	x	3	x	x
Cc1cccc(-n2nnc(C(=O)Nc3ccc(F)cc3)c2N)c1	3	63*[fluorescence artefact?]	4	37	70
N#Cc1c(N2CCCCC2)nc(N)c2c(N)nc3c(c12)CC(c1ccccc1)O3 (stereo not given)	-7	23	-12	29	217*[fluorescence artefact?]
Cc1ccccc1Nc1nc(CSc2nnc(-c3ccoc3C)n2C)cs1	-3	0	1	7	92
Oc1ccccc1-c1nc(N2CCCC2)c2ccccc2n1	-1	56*[fluorescence artefact?]	55*[fluorescence artefact?]	56*[fluorescence artefact?]	217*[fluorescence artefact?]
O=C(O)c1c(-c2c3ccc(=O)cc-3oc3cc(O)ccc23)cc2ccccc2c1-c1ccccc1	x	x	22	x	x
O=C(COc1ncnc2scc(-c3ccc(F)cc3)c12)NCc1ccco1	-2	-1	5	2	93
O=C(c1ccc2nc(-c3ccco3)c(-c3ccco3)nc2c1)N1CCN(c2ccccc2)CC1	9	44	11	47	73
Cc1sc2nc(SCC(=O)NCc3ccco3)n(-c3ccccc3)c(=O)c2c1C	-41	15	-56	6	229*[fluorescence artefact?]
SMILES	FAK blocker	ERa coact inh	Smad3 inh	ERb coact inh	ERa SRC1 pot
CC1(C)[C@@H]2CC[C@@]1(CC(=O)O)[C@@H](Cl)C2	x	x	-6	x	x
Cc1cc(=O)[nH]c(SCC(=O)NCCc2ccccc2)n1	3	5	96*	7	82
Cn1c(N)nc2c(nc(OCc3ccccc3)n2[C@H]2O[C@H](CO)[C@@H](O)[C@@H]2O)c1=O	x	x	74*	x	x
C=CCn1c(SCc2csc(C)n2)nc2sc3c(c2c1=O)CCCC3	1	72*[fluorescence artefact?]	19	6	100
N=C(N)SCCCN	x	x	-16	x	x
O=S(=O)(NCCc1csc(-c2cccnc2)n1)c1ccc(Cl)s1	16	83*	-6	41	32
COc1ccccc1OCC(=O)c1[nH]c(C)c(C(C)=O)c1C	11	69*[fluorescence artefact?]	12	74*[fluorescence artefact?]	42
c1ccc(CCc2cccnc2)nc1	x	x	10	x	x
O=C(Cc1ccc(Cl)cc1)Nc1ccc(N2CCN(C(=O)c3ccco3)CC2)cc1	2	67*[fluorescence artefact?]	3	32	128
CCC(C)NS(=O)(=O)c1ccc(NC(C)=O)cc1 (stereo not given)	-1	-21	-1	-23	99
COc1ccc(S(=O)(=O)N(C)c2ccc(C(=O)NCCC(C)C)cc2)cc1	-1	7	69*	1	116
O=C(Nc1ccc(N2CCN(c3ccc(O)cc3)CC2)cc1)Oc1ccccc1	7	95*[fluorescence artefact?]	7	57*[fluorescence artefact?]	30
